An excerpt weighted towards active compounds, which were near 7.3% of everything screened.
NPC1 promoter act = activates the NPC1 promoter; Huh7 NPC1 promoter luciferase reporter, 24 h; Potency, µM (titrated, usually from 9.22 µM), without a hit: top-dose activation, usual class: activators; actives 2.4% (n = 320,000); note: % of control where 0% means no effect; nearly all actives have a fitted effect of over 60% in size
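Luminescence from an NPC1 promoter-driven luciferase reporter in stably transfected Huh7 cells was measured after 24 h compound treatment at 37 °C, followed by 10 min ambient incubation with luciferase detection reagent.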
Luc counter = counter-screen: inhibitors of Kinase-Glo firefly luciferase. Kinase-Glo luciferase, ATP luminescence, 8 min. Q27757. Potency, µM (series often up to 38.3 µM), for inactives: at the top dose activity change, negative = inhibition, actives largely listed as inhibitors. AID 1379. actives 0.28% (n = 200,000); note: % is set by controls: 0 for no effect and ±100 for the full control effect; nearly all actives have a fitted effect of over 60% in size
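Luminescence was the read-out, taken after 8-minute incubation at ambient temperature. Luciferase turned over luciferin with 10 uM ATP in imidazole pH 7.2 buffer containing KCl, MgCl2, Tween 20 and BSA.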
FLuc modulator = counter-screen for miR-21 project: firefly luciferase inhibitors or activators. P08659. purified FLuc, Km substrates, luminescence inhibition. Potency, µM (top dose mostly 57.5 µM), without a hit: top-dose activity change, negative = inhibition, most hits filed as inhibitors. actives 6.9% (n = 360,000);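 note: plate controls were vehicle for no effect and reference inhibitor for full effect; nearly all actives have a fitted effect of over 55% in size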
Target sequence (P08659 whole entry, looked up): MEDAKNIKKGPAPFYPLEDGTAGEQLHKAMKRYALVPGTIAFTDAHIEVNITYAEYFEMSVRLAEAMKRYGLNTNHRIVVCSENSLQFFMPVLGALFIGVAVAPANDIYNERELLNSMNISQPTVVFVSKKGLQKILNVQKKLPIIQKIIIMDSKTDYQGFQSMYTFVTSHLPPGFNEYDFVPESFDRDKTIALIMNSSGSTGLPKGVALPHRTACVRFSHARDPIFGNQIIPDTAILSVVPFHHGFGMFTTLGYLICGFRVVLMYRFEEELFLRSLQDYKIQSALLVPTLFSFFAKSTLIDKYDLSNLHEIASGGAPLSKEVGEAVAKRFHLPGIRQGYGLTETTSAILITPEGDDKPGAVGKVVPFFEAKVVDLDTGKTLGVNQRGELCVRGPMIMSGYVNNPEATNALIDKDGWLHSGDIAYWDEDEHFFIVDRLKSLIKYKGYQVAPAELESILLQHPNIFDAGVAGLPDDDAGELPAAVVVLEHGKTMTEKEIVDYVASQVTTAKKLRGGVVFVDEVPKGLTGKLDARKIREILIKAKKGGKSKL
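Purified P. pyralis luciferase, 10 nM final, with Km-level 10 uM D-luciferin and 10 uM ATP in 50 mM Tris acetate pH 7.5, 10 mM Mg acetate, 0.01% Tween-20, 0.05% BSA; 6-point qHTS titration about 60 µM downward; luminescence read.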
ELG1 genotox = genotoxicity induction in ELG1-luciferase HEK293T cells | Potency, µM (doses to about 46 µM), for the others: at the highest dose activity change, positive = activation, hits mostly activators | actives 1.3% (n = 330,000) | AID 504466 | HEK293T ELG1-luciferase reporter, luminescence, 16 h; note: % of control where 0% means no effect; nearly all actives have a fitted effect of over 60% in size
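Screening used a luciferase reporter fused to human ELG1 in HEK293T cells. Luminescence was read on a CCD plate imager after 16 hr exposure and 30 min ONE-Glo incubation.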
Rab9 promoter act = activates the Rab9 promoter. Huh7 Rab9 promoter-luciferase reporter, luminescence, 24 h. Potency, µM (titrated, usually from 9.22 µM), without a hit: at the highest dose activation, negative = inhibition, most hits filed as activators. actives 2.8% (n = 320,000). AID 485297; note: % of control where 0% means no effect; nearly all actives have a fitted effect of over 60% in size
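Huh7 reporter line, Rab9 promoter upstream of luciferase. Compound exposure 24 h at 37 °C in reduced-serum medium with 10% FBS. Read-out: luminescence.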
SMN2 splice enh = SMN2 splice variant enhancement; HEK293 SMN2-luciferase splicing reporter, luminescence, 30-36 h; Potency, µM (titrated, usually from 46.1 µM), inactives show at the highest dose activity change, positive = activation, usual class: activators; actives 2.8% (n = 210,000); note: % of control where 0% means no effect; nearly all actives have a fitted effect of over 55% in size
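HEK293 cells carry an SMN2 […]–luciferase reporter in which exon 7 inclusion puts luciferase in frame. Cells were plated 10-12 h before compound addition, then incubated 30-36 h at 37C. ONE-Glo luminescence was read; sodium butyrate at 4.5 mM final served as control.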
* marks the source's active call; other numbers are inactive results; ? = inconclusive; / = not tested or not shown; [ ] = dose if it differs, or a comment. Calls come from the whole dose curve; as a rule, active = well fitted curve in the direction sought with a large enough effect; inconclusive = small, poorly fitted or top-dose-only effect, or another doubt; inactive = no such curve, though single readings can be large; an effect the other way counts as inactive or inconclusive. Potency is the fitted concentration of half-maximal effect.

SMILES | NPC1 promoter act | Luc counter | FLuc modulator | ELG1 genotox | Rab9 promoter act | SMN2 splice enh
O=C(/C=C/c1ccc(F)cc1)c1ccccc1Br | -3% | 1% | 19µM* | -15% | -4% | -8%
COc1cc2[nH]c(=O)n(Cc3ccc(C(=O)N4CCN(c5cc(Cl)ccc5C)CC4)cc3)c(=O)c2cc1OC | / | / | -3% | / | / | 1%
O=C(NC(=S)Nc1ccccc1C(=O)O)c1ccc2ccccc2c1 | -1% | / | ? | 2% | 14% | /
O=C(Nc1ccc(Oc2cccnc2)cc1)c1ccccc1F | ? | -4% | 12µM* | 3% | 2.8µM* | -1%
CCOc1ccc(N(CC)S(=O)(=O)N2CCCC(C(=O)Nc3ccc(OC)c(OC)c3)C2)cc1 (centres undefined) | / | / | -13% | / | / | /
COc1ccc(C2=C(Nc3ccc(Br)c(C)c3)c3ccccc3C2=O)cc1 | / | / | -1% | / | / | -15%
CCOC(=O)/C(C#N)=C/c1ccc(-c2ccc(C)cc2)o1 | / | / | 3.8µM* | / | / | 10%
COc1ccc(C(=O)N=c2sc3c(C)ccc(OC)c3n2C)cc1OC | 1.6µM* | / | 2.7µM* | -3% | 1.8µM* | /
Cn1c(N=Nc2ccccc2)nc2ccccc21 | 0.71µM* | 0.89µM* | 0.48µM* | 1.2µM* | 0.4µM* | 0.63µM*
COC(=O)CCS(=O)(=O)c1nc(-c2ccccc2)cc(C(F)(F)F)n1 | -16% | -3% | 1% | -22% | -16% | 13µM*
NC(=O)c1ccc(NC(=O)Nc2ccc3c(c2)OCO3)cc1 | ? | / | 24µM* | ? | ? | /
O=C(NC1CCCCC1)c1ccc(Cn2c(SCc3cccc(F)c3)nc3cccnc32)cc1 | / | / | -14% | / | / | /
O=C(N/N=C/c1ccccc1Br)c1ccc(CSc2cccc3cccnc23)cc1 | 3% | 19% | -4% | 3% | -1% | -41%
Cc1ccc(C(=O)Nc2ccc(C)c(S(=O)(=O)Nc3ccccc3Cl)c2)s1 | 3% | -4% | ? | -3% | -3% | -52%
Cc1scc(C(=O)N/N=C/c2ccco2)c1C | ? | 0% | 11µM* | ? | 2.8µM* | 11µM*
COc1ccc(NC(=O)c2ccccc2C)cc1 | 1.4µM* | / | 9.5µM* | ? | 3.2µM* | /
Cc1nc(N)sc1N=Nc1ccccc1C(F)(F)F | ? | / | 12µM* | ? | 2.8µM* | /
Cc1csc(=NC(=O)c2ccccc2)n1C | 3.2µM* | -25% | 13µM* | 21µM* | 2.5µM* | 11µM*
Cc1c(NC(=O)C(C)OC(=O)c2cc(-c3cccc4ccccc34)nc3ccccc23)c(=O)n(-c2ccccc2)n1C (centres undefined) | 0% | 1% | -16% | -7% | -4% | -14%
Cc1ccc(Nc2nnc(SC(C)C(=O)Nc3c(C)n(C)n(-c4ccccc4)c3=O)s2)cc1 (centres undefined) | -1% | -3% | 11µM* | 0% | 0% | 6%
Oc1ccccc1C1=Nc2nc3ccccc3n2C(c2ccccc2)C1 (centres undefined) | 7% | -9% | 11µM* | ? | 16% | 19%
Cc1cc(OCCN2CCOCC2)ccc1[N+](=O)[O-] | ? | 0% | ? | ? | ? | ?
c1ccc(-c2noc(COc3ccc4c(c3)OCO4)n2)cc1 | 4µM* | -5% | 2.1µM* | 9.2µM* | 2.8µM* | 14µM*
CC(C)(C)C1CCc2sc(-c3nnc(CCl)o3)cc2C1 (centres undefined) | -2% | 0% | 24µM* | 5% | -1% | -24%
CN1CCN(C(=O)Nc2cccc(Cl)c2)c2cccnc21 | / | / | 1% | / | / | ?
CC1=NCC[N@@+]1(CCc1ccccc1)Cc1ccccc1 | / | -2%[7.66 µM] | / | / | / | -18%[9.22 µM]
C=CCc1ccc(OCCCCOc2ccc(C(=O)O)cc2)c(OC)c1 | -4% | -2% | 13µM* | 0% | 2% | 18%
